# HT1080-NT tox: qHTS for induction of synthetic lethality in tumor cells producing 2HG: qHTS for the HT-1080-NT fibrosarcoma cell line. 1.6% of 360,000 active. Potency, µM (highest dose often 46.1 µM), for inactives: at the top dose activity, negative = less viability, hits mostly cytotoxic. HT-1080-NT fibrosarcoma viability, CellTiter-Glo ATP luminescence, 48 h;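 also: NT is the 2HG producing partner of a matched IDH1 knockdown line; potency is read from the fitted curve at half-maximal effect; 0% = DMSO-treated cells and -100% = media-only wells without cells; nearly all actives have a fitted effect of over 55% in size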
#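 Viability by CellTiter-Glo luminescence after 48 h compound exposure at 37C of HT-1080-NT cells (750/well, RPMI, 5% FBS). % activity scaled between DMSO wells and medium-only wells, then curve-fitted and categorized by curve class.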
# DT40 TDP1 no CPT: qHTS for Inhibitors of human tyrosyl-DNA phosphodiesterase 1 (TDP1): qHTS in cells in absence of CPT; DT40 Tdp1-/- hTDP1 cells, no CPT, ATP luminescence, 48 h; Potency, µM (top dose mostly 46.2 µM), without a hit: top-dose activity change, negative = growth inhibition, usual class: inhibitors; 15% of 420,000 active; also: potency is read from the fitted curve at half-maximal effect; nearly all actives have a fitted effect of over 55% in size
#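 Growth kinetics read by CellTiter-Glo luminescence after ≥48 hr at 37 °C. Cells: DT40 Tdp1-/- stably carrying human TDP1, 400 per well, compound exposure in the absence of CPT (DMSO vehicle).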
# IL1B secr inh: qHTS for Inhibitors of Inflammasome Signaling: IL-1-beta AlphaLISA Primary Screen. THP-1 LPS/ATP IL-1B secretion, AlphaLISA, 16 h; active compounds read low. activity change, % at 57.5 µM. 4.7% of 360,000 active. AID 743279, 2014; in the data active = activity change below about -50%; inconclusive = mostly about -30% to -49%
#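 Secreted IL-1B measured by AlphaLISA bead assay after 16 h compound exposure of THP-1 cells; compounds (final up to 57.5 uM) added 1 h before LPS (250 ng/mL) and ATP (1.25 mM) stimulation; lower signal means less secretion.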
# HT1080 IDH1KD tx: qHTS for induction of synthetic lethality in tumor cells producing 2HG: qHTS for the HT-1080-IDH1KD cell line | HT-1080 IDH1 knockdown viability, ATP luminescence, 48 h | Potency, µM (series often up to 46.1 µM), for inactives: at the highest dose activity, negative = toxicity, actives largely listed as cytotoxic | 2% of 360,000 active | AID 686971, 2013;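 also: potency is read from the fitted curve at half-maximal effect; 0% = DMSO wells and -100% = cell-free medium wells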
#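 Using the IDH1-knockdown HT-1080 line run in the same batch and compound series as the NT line, viability after 48 h at 37 °C was determined by CellTiter-Glo luminescence and expressed as % activity.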
# ALOX12 inh: Primary qHTS assay for inhibitors of human arachidonate 12S-lipoxygenase (ALOX12): Round 2 | 1.1% of 580,000 active | Potency, µM (doses to about 108 µM), without a hit: at the highest dose activity change, negative = inhibition, hits mostly inhibitors | Polyunsaturated fatty acid lipoxygenase ALOX12 (Homo sapiens), P18054 | purified 12hLO, xylenol orange hydroperoxide absorbance; also: potency is read from the fitted curve at half-maximal effect
# Target sequence (P18054 whole entry, looked up): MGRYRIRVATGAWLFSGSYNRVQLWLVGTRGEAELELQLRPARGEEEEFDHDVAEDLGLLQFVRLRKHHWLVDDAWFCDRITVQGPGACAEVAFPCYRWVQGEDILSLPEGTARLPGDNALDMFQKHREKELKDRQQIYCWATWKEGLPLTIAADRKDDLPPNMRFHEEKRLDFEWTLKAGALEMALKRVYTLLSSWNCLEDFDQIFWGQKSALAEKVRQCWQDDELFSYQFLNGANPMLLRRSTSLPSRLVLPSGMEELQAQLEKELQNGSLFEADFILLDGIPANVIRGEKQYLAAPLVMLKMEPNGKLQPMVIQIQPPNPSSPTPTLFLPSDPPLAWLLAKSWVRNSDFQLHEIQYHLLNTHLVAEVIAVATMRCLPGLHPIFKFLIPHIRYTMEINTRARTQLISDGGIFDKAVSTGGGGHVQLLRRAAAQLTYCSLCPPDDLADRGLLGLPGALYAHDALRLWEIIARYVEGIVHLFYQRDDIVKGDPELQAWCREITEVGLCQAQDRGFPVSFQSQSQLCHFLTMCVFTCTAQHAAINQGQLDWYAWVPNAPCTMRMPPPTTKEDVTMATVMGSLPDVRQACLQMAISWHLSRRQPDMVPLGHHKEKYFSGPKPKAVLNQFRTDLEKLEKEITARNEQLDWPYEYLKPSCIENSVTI
#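 Purified human 12hLO at 150 nM in 25 mM Hepes, 0.01% Triton X-100, pH 7.0, preincubated 15 min at room temperature with compound. Reaction started with 40 uM arachidonic acid, 30 min at room temperature. Hydroperoxide measured by Fe-xylenol orange, 573/405 nm absorbance ratio.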
# TDP1 cell CPT: qHTS for Inhibitors of human tyrosyl-DNA phosphodiesterase 1 (TDP1): qHTS in cells in presence of CPT | chicken DT40 Tdp1-/-;hTDP1 cells + 20 nM CPT, ATP luminescence, 48 h | Potency, µM (top dose mostly 46.2 µM), inactives show top-dose activity change, negative = growth inhibition, usual class: inhibitors | 12% of 420,000 active; also: potency is read from the fitted curve at half-maximal effect; nearly all actives have a fitted effect of over 55% in size
#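 Chicken DT40 Tdp1-/- cells stably complemented with human TDP1 were seeded at 400 cells/well in medium containing 20 nM camptothecin, exposed to pin-transferred compounds, and grown at 37 °C for at least 48 hr. Viability was read as ATP luminescence.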
# An asterisk follows results filed as active; ? = inconclusive; · = no result given; [ ] = dose if it differs, or a comment. The entries come from a sample that favours hits as a whole. Unless noted, calls follow the shape of the dose curve; as a rule, active = well fitted curve in the direction sought with a large enough effect; inconclusive = small, poorly fitted or top-dose-only effect, or another doubt; inactive = no such curve, though single readings can be large; an effect the other way counts as inactive or inconclusive. Unless noted, % is scaled to controls: 0 for no effect and ±100 for the full control effect.
SMILES,HT1080-NT tox,DT40 TDP1 no CPT,IL1B secr inh,HT1080 IDH1KD tx,ALOX12 inh,TDP1 cell CPT
CC(C)(O)CCc1cccc(C(=O)NCCNc2cccnc2)c1,·,·,·,·,-1%,·
O=C1Nc2ccccc2CCC1n1nc(-c2ccc(Cl)cc2)ccc1=O (stereo not drawn),·,·,·,·,15%,·
COc1ccc(C2c3cc(OC)c(OC)cc3CCN2S(C)(=O)=O)cc1OC (stereo not drawn),-2%,21µM*,38,-9%,-7%,16µM*
c1ccc(-c2nc3ccccc3c3nncn23)cc1,13%,?,7,20%,14%,?
Fc1ccc(-c2cn(-c3ccccc3)c3[n+]2CCS3)cc1,?,23µM*,-13,-2%,40%,?
CN1C(=O)CC(C(=O)O)C12CCN(Cc1nc3ccsc3c(=O)[nH]1)CC2 (stereo not drawn),·,·,·,·,14%,·
Cc1ccc(F)cc1NC(=O)Cn1c(C)cc(C)c(C#N)c1=O,·,2%,·,·,0%,21µM*
O=C1c2cnc(-c3cc4ccccc4o3)nc2OCCN1c1ccccc1,·,·,·,·,23%[176 µM],·
O=C(COC(=O)C12CC3CC(CC(C3)C1)C2)Nc1ccc(F)cc1[N+](=O)[O-],·,·,·,·,0%,·
CCOC(=O)c1[nH]c2ccccc2c1NC(=O)c1ccc(OCC)cc1,·,1%,·,·,-8%,-8%
CCOc1ccccc1C(=O)Nc1cc2c(cc1N1CCCCC1)n(C)c(=O)n2C,·,18µM*,·,·,-71%,15µM*
Cc1ccc(S(=O)(=O)Nc2ccc(N(C)S(=O)(=O)c3ccc(C)cc3)cc2)cc1,-30%,?,-28,?,12%,2%
Cc1cc(OCC(=O)c2ccc3c(c2)N(CCCC(=O)NCC2CC2)C(=O)CO3)ccc1Cl,·,·,·,·,18%,·
COc1ccc(N2CCN(C(=O)CSc3nnc(-c4cccnc4)n3-c3ccc(F)cc3)CC2)cc1,-4%,21µM*,-18,11%,-19%,?
CC(C)CC(NC(N)=O)C(=O)Nc1ccc(C(C)(C)C)cc1 (stereo not drawn),·,·,·,·,2%,·
Cc1ccc(-c2nccn3cc(C(=O)N4CCN(C5CCN(C)CC5)CC4)nc23)cc1,·,·,·,·,1%,·
CCCn1c(=O)c2sccc2n2c(CCCC(=O)Nc3ccc(Oc4ccc(Cl)cc4)cc3)nnc12,·,16µM*,·,·,-24%,16µM*
Cc1ccc(C)c(NC(=S)NCCSc2ccc(Cl)cc2)c1,?,16µM*,?,1%,28µM*,21µM*
Cc1ccc(S(=O)(=O)N2CCC(=O)N(CCOCc3cccc(C(F)(F)F)c3)CC2)cc1,-6%,?,?,1%,?,15µM*
Cc1ccccc1CN(C)CC(=O)NC(=O)NCC(F)(F)F,·,·,·,·,-2%,·
Cc1ccc(C)c(NC(=O)CN(C)C(=O)[C@@H](NC(=O)c2ccc(C(C)(C)C)cc2)C(C)C)c1,0%,18µM*,-21,-19%,-5%,23µM*
Cc1cncc2cccc(S(=O)(=O)N3CCCN(C(=O)CN)C[C@@H]3C)c12,·,·,·,·,4.3µM*,·
O=C(NNC(=S)Nc1ccccc1Cl)C1CC1,22%,-23%,10,0%,-5%,7%
CN(C)CCCN1C(=O)CSC1c1ccc(Br)cc1 (stereo not drawn),·,·,·,·,-6%,·
Cc1csc(NC(=O)CCc2ncc(-c3ccccc3)o2)n1,·,·,·,·,14%,·
SMILES,HT1080-NT tox,DT40 TDP1 no CPT,IL1B secr inh,HT1080 IDH1KD tx,ALOX12 inh,TDP1 cell CPT
Fc1cccc(CN(C2=NCCN2)c2c(Cl)cccc2Cl)c1,?,21µM*,-16,-21%,-20%,?
Cc1ccc(-n2cc(C(=O)c3cc(Cl)ccc3O)cc(C#N)c2=O)cc1,-11%,23µM*,18,-1%,?,21µM*
CCCCCCCCN1C(=O)[C@H](CC(=O)NCC23CC4CC(CC(C4)C2)C3)C[C@@]2(C(=O)OCC)CCC=C12,?,16µM*,-19,?,?,-88%
O=C(N/N=C/C(Cl)=C\c1ccccc1)C1CC1,·,·,·,·,0%,·
O=C1NC[C@H](Cc2ccc(O)cc2)N(C[C@@H]2CCCN2C[C@H](Cc2ccccc2)N2C[C@H](Cc3ccc(O)cc3)N(CC3CCCCCC3)C(=O)C2=O)C1=O,-29%,?,-56*,-18%,25µM*,?
CCc1ccccc1OC[C@@H](O)CN[C@H]1CCCc2ccccc21,?,6µM*,?,?,?,16µM*
CN(C)CCNC(=O)C1Cc2c(-c3ccccc3Oc3ccccc3)ccnc2O1 (stereo not drawn),?,18µM*,-22,23µM*,-11%,29µM*
CC(=O)Nc1cccc(C(C)NC(=O)Nc2cc(Cl)ccc2Cl)c1 (stereo not drawn),·,·,·,·,-28%,·
CCCCCCCOC(=O)C1=C(C)Nc2ncnn2C1c1cccs1 (stereo not drawn),-19%,13µM*,-11,-15%,0%,?
COc1ccc(N2C(=O)CC(c3cc(OC)c(OC)c(OC)c3)CC2=O)cc1,-17%,13µM*,35,1%,0%,15µM*
CCOc1ccccc1OCCC(=O)Nc1cccc2cccnc12,·,·,·,·,10%,·
CCC1Nc2ncnc(N3CCN(c4ccccc4)CC3)c2N(Cc2ccc(OC)cc2)C1=O (stereo not drawn),?,?,-15,-8%,?,?
CCOC(=O)c1cnc2cc(C)nn2c1C,?,-17%,6,17%,118%,10%
CCCC(OC(=O)CC1Sc2ccccc2NC1=O)C(=O)NCc1ccco1 (stereo not drawn),-3%,?,-23,-22%,32µM*,-23%
Cc1ccccc1CN1CCC(CNc2ncnc3onc(-c4ccc(Cl)cc4)c23)CC1,·,16µM*,·,·,-7%,?
O=C(NCc1ccccc1)c1ccccc1Nc1ccccc1,·,·,·,·,-7%,·
Cc1c(NC(=O)c2nn3c(C(F)(F)F)cc(-c4ccccc4)nc3c2Cl)c(=O)n(-c2ccccc2)n1C,19%,?,-51*,0%,?,-2%
